This note sets out measurements from PubChem BioAssay (EPA / NIEHS).

“And” between values parts separate entries of the source, which are not always exact repeats. Equal values may be shown once. Some compounds were tested as several samples or in several runs, with calls that do not always agree. The source made the active and inactive calls. How the source made its calls: active means hit-call score of the fitted dose curve at least 0.9, where 1 is the maximum; inactive means score below 0.9.

The nature of test [1]: ATG_GLI_CIS: Attagene CIS-FACTORIAL HepG2 Assay for human Zinc Finger Protein GLI1 (AID 2282945). Particulars: HepG2, Attagene cis-factorial reporter mRNA, GLI element; actives raise or lower the signal. The method, boiled down: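 Transiently transfected HepG2 cells report endogenous transcription factor activity via cis-element-driven reporter units. After 24 h compound exposure, reporter mRNA was measured by RT-PCR with capillary electrophoresis; bidirectional fitting against DMSO baseline.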

Test [2] addresses Bile acid receptor (Homo sapiens) (UniProt Q96RI1). The test is described as follows: ATG_IR1_CIS: Attagene CIS-FACTORIAL HepG2 Assay for human Nuclear Receptor Subfamily 1 Group H Member 4 (NR1H4), IR1 submotif (AID 2282946). Particulars: IR1 reporter transcription, actives raise or lower the signal. The method in brief:
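Fluorescence of capillary-separated, HpaI-digested RT-PCR reporter products gave IR1-element mRNA induction in HepG2 cells 24 h after dosing. Endogenous transcription factors drove the cis-regulated reporters; activity was fitted bidirectionally against DMSO.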

The nature of test [3]: ATG_GRE_CIS: Attagene CIS-FACTORIAL HepG2 Assay for human Glucocorticoid Response Elements (GRE) (AID 2282947). Particulars: HepG2 GRE cis-reporter, Attagene multiplex mRNA; actives raise or lower the signal. The method in brief:
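Fluorescence intensity of reporter-specific cDNA fragments, separated by capillary electrophoresis, provides the signal. Constructs carry cis-regulating promoters in transiently transfected HepG2 liver cells; 24 h incubation; fitting is bidirectional against DMSO.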

The nature of test [4]: ATG_ISRE_CIS: Attagene CIS-FACTORIAL HepG2 Assay for human Interferon Regulatory Factor 1 (IRF1) binding to an Interferon-Stimulated Response Element (ISRE) (AID 2282948). Particulars: HepG2 ISRE cis-reporter (Attagene), mRNA transcription readout; actives raise or lower the signal. The method in brief: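 Endogenous transcription factor activity read as reporter transcript abundance via RT-PCR and capillary electrophoresis. HepG2 cells transiently transfected, 24 h chemical exposure. Gain or loss fitted against DMSO baseline.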

Test [5] is described as follows: ATG_M_32_CIS: Attagene CIS-FACTORIAL HepG2 Assay for M32 Transcription Factor (Internal Marker) (AID 2282949).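 Further: background control marker of the multiplexed CIS panel rather than a real target.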 Particulars: HepG2 Attagene cis-factorial M32 reporter, mRNA; actives raise or lower the signal. The method in brief: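 HepG2 transfectants (cis-regulated reporter transcription units) dosed 24 h. Reporter mRNA by RT-PCR plus CE, analysed as gain or loss relative to DMSO.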

Test [6] is described as follows: ATG_M_06_CIS: Attagene CIS-FACTORIAL HepG2 Assay for M06 Transcription Factor (Internal Marker) (AID 2282950). Particulars: HepG2 Attagene CIS-FACTORIAL M06 internal marker reporter; actives raise or lower the signal. The method, boiled down:
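One of many multiplexed endpoints: HepG2 reporter mRNA after 24 h dosing, detected by RT-PCR and capillary electrophoresis fluorescence; gain or loss of signal analysed against DMSO.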

Test [7] addresses Hypoxia-inducible factor 1-alpha (Homo sapiens) (UniProt Q16665). The test is described as follows: ATG_HIF1a_CIS: Attagene CIS-FACTORIAL HepG2 Assay for human Hypoxia Inducible Factor 1 (HIF1A) (AID 2282951). Particulars: HepG2 Attagene cis-factorial HIF1a reporter transcription; actives raise or lower the signal. The method, boiled down: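 Cis-element reporter constructs were transiently transfected into HepG2 cells, which were treated for 24 h; reporter RNA was reverse-transcribed, amplified, labelled and resolved by capillary electrophoresis.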

The target of test [8] is Hepatocyte nuclear factor 6 (Homo sapiens) (UniProt Q9UBC0). The test is described as follows: ATG_HNF6_CIS: Attagene CIS-FACTORIAL HepG2 Assay for human Hepatocyte Nuclear Factor 6 (HNF6) (AID 2282952). To be noted: HepG2 Attagene cis-factorial HNF6 reporter transcription; actives raise or lower the signal. The method in brief: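 First, HepG2 cells were transfected with the multiplexed cis reporter library and dosed with chemical for 24 h. Next, RNA was reverse-transcribed, PCR-amplified and fluorescently labelled. Finally, HpaI-digested fragments were read by capillary electrophoresis.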

Test [9] deals with Heat shock factor protein 1 (Homo sapiens) (UniProt Q00613). Briefly: ATG_HSE_CIS: Attagene CIS-FACTORIAL HepG2 Assay for human Heat Shock Transcription Factor 1 (HSE) (AID 2282953). Particulars: HepG2 HSE cis-reporter, Attagene RNA transcription; actives raise or lower the signal. The method in brief: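 Using HepG2 with transfected cis-driven reporter constructs, compound effects on endogenous factor activity are scored as reporter mRNA change at 24 h. Detection: RT-PCR, HpaI digestion, capillary electrophoresis; bidirectional fitting to DMSO.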

Test [10] is described as follows: ATG_MRE_CIS: Attagene CIS-FACTORIAL HepG2 Assay for human Metal Responsive Element (MRE) (AID 2282954). Particulars: HepG2 MRE cis-reporter transcription, Attagene multiplex; actives raise or lower the signal. The method in brief:
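Measured here is mRNA induction from an MRE cis-element reporter in HepG2 after 24 h, quantified by fluorescence of labelled RT-PCR products on capillary electrophoresis; gain- and loss-of-signal fits use DMSO as baseline.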

In general, AC50 refers to the concentration at which the activity in the assay is half-maximal.

Hepatocyte nuclear factor 6 (Homo sapiens), sequence (Q9UBC0 whole entry, looked up, the tested form may be a part): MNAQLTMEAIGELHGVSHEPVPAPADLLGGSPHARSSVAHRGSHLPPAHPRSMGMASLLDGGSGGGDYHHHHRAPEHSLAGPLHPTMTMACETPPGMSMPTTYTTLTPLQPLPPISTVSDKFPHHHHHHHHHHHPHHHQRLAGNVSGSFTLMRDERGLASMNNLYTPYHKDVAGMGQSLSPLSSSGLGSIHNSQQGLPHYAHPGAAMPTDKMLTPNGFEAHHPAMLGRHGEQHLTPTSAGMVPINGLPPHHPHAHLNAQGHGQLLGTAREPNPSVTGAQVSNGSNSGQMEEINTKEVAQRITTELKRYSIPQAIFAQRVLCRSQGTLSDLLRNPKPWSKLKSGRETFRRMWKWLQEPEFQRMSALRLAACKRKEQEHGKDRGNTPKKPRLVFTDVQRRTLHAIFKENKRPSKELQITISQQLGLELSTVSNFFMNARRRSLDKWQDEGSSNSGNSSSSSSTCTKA
Bile acid receptor (Homo sapiens), sequence (Q96RI1 whole entry, looked up): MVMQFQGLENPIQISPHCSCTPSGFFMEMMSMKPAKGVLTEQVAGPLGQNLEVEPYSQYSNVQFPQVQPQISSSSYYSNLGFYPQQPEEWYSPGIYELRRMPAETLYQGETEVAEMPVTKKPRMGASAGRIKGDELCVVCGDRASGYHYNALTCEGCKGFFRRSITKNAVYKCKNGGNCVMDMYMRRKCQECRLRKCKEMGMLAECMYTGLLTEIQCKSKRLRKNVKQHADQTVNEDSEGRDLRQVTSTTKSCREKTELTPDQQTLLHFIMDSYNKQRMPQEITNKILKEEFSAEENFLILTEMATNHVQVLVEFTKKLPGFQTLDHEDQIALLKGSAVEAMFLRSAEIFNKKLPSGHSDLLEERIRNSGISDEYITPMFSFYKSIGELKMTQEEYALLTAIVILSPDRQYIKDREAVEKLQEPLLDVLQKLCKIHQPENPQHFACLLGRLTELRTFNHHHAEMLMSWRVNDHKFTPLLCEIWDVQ
Heat shock factor protein 1 (Homo sapiens), sequence (Q00613 whole entry, looked up): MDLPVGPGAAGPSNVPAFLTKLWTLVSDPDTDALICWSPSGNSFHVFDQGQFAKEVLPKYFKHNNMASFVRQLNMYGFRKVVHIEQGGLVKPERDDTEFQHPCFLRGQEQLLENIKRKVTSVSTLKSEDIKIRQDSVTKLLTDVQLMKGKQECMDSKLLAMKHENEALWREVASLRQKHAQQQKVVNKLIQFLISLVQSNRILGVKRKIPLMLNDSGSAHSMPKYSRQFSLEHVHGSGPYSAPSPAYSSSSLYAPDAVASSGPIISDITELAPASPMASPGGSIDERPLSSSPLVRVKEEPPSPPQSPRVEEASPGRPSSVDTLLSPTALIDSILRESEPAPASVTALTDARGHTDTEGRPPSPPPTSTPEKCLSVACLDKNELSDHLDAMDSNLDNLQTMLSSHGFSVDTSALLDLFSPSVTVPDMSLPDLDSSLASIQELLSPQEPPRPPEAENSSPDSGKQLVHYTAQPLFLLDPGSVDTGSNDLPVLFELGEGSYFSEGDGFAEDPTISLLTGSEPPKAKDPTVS
Hypoxia-inducible factor 1-alpha (Homo sapiens), sequence (Q16665 whole entry, looked up): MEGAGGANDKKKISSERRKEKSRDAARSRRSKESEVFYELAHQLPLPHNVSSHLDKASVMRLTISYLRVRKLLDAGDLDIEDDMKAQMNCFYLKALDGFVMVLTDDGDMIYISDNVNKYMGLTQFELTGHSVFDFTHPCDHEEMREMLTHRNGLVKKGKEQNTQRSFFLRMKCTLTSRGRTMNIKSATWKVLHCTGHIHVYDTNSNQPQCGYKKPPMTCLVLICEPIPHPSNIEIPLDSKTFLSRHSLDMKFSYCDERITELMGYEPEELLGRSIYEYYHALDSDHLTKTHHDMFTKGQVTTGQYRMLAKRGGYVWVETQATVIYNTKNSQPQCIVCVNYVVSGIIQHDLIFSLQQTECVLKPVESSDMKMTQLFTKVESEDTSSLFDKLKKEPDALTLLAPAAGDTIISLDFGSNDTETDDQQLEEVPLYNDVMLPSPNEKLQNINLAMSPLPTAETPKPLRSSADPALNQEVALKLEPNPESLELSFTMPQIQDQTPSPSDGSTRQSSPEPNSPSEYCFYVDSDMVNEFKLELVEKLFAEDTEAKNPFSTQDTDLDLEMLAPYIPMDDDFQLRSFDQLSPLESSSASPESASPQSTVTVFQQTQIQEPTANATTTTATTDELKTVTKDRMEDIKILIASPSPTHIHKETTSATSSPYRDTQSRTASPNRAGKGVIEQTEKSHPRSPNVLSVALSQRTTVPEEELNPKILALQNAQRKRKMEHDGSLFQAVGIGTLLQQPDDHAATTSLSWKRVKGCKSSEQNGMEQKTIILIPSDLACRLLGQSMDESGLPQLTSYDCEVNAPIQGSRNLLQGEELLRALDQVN

For `CCCCOCCO`, the result in test [1], in test [2], in test [3], in test [4], in test [5] and in test [6] was inactive. In addition, the result in test [7], in [8], in [9] and in test [10] was inactive.

In the case of `N#C[C@@H]1CC(F)(F)CN1C(=O)CNC1CC2CCC(C1)N2c1ncccn1` (stereo partly drawn), the call in [1], in [2], in test [3], in test [4], in [5] and in test [6] was inactive. Further, the outcome in test [7], in [8], in [9] and in test [10] was inactive.

With `CCCOC(=O)c1ccc(O)cc1`, the result in test [1], in test [2], in test [3], in [4], in [5] and in test [6] was inactive. Moreover, the molecule was classed as inactive in [7], in test [8], in test [9] and in test [10]. The AC50 in test [7] was 176 µM (active); in test [10], 100 µM (active).

Turning to `CCc1nn(C2CCCCC2)c2cc(C3(C#N)CCC(C(=O)O)CC3)ccc12` (stereo not drawn), the molecule was called inactive in [1], in [2], in test [3], in test [5], in test [6] and in test [8]. Further, the molecule was called inactive in test [9]. Further, the results for the AC50 in test [4], in test [7] and in test [10] were 67.2 µM (active), 100 µM (active) and 100 µM (active), respectively.

With `COc1cc(CCC(=O)CC(=O)CCc2ccc(O)c(OC)c2)ccc1O`, the molecule was called inactive in [1], in test [2], in [3], in test [4], in test [5] and in test [6]. Further, the molecule was called inactive in test [7], in test [8] and in test [9]. The AC50 in test [10] is 76.4 µM (active).

As to `Cc1cc(C)c(O)c(C)c1`, the result in test [1], in [2], in test [3], in [4], in test [5] and in test [6] was inactive. In addition, the call in test [7], in [8], in test [9] and in test [10] was inactive.

As for `CC(C)(C)CC(C)(C)c1ccc(O)c(-n2nc3ccccc3n2)c1`, the molecule was called inactive in test [1], in [2], in test [3], in [4], in [5] and in test [6]. In addition, the result in test [7], in test [8], in [9] and in test [10] was inactive.

`O=C(O)Cc1cc(I)c(Oc2cc(I)c(O)c(I)c2)c(I)c1`: the AC50 in test [1] is 67 µM (active); in test [3], 17.2 µM (active); in test [5] it was 108 µM (active); in test [9], 40.5 µM (active) and 44.9 µM (active); in [10] it was 32.7 µM (active) and 54.7 µM (active). For the same molecule, the outcome in test [1], in test [3], in test [4], in test [5], in [6] and in test [7] was inactive. In addition, the outcome in test [8] was inactive.

For the molecule `NC(=O)N(O)[C@@H]1C=C[C@H](Oc2cccc(Oc3ccc(F)cc3)c2)C1`, the call in test [1], in test [2], in [3], in test [4], in [5] and in test [6] was inactive. Further, the call in [7] and in [8] was inactive. For the same molecule, the AC50 in test [9] was 52.8 µM (active); in test [10], 33 µM (active).

`COc1ccc([N+](=O)[O-])cc1N`: the molecule was called inactive in test [1], in [2], in test [3], in [4], in test [5] and in test [6]. Moreover, the molecule was classed as inactive in test [7], in [8], in test [9] and in test [10].

On to `OC1CCC(C2CCCCC2)CC1` (stereo not drawn), for which the AC50 in test [1] is 70.6 µM (active); in [2] it was 100 µM (active); in test [4] it was 73.8 µM (active) and 81.2 µM (active); in [7] it was 100 µM (active); in test [8], 154 µM (active); in [10] it was 121 µM (active) and 128 µM (active). Also, the molecule was classed as inactive in test [1], in [2], in test [3], in test [4], in test [5] and in test [6]. The call in test [7], in test [8], in [9] and in [10] was inactive.

In the case of `CCCCCCCCCCCCCCCS(=O)(=O)Oc1ccccc1`, the molecule was classed as inactive in [1], in test [2], in test [3], in test [4], in test [5] and in test [6]. The molecule was called inactive in [7], in test [8], in test [9] and in [10].

With `CC#C[C@]1(O)CC[C@H]2[C@@H]3CCC4=CC(=O)CCC4=C3[C@@H](c3ccc(N(C)C)cc3)C[C@@]21C`, the concentration at half-maximal activity (AC50) in test [1] was 100 µM (active) and 134 µM (active); in test [2] it was 8.96 µM (active) and 9.17 µM (active) and 10.6 µM (active); in [3], 26.7 µM (active); in test [7], 8.4 µM (active) [middle of 4 runs]; in [10], 21.3 µM (active) [middle of 4 runs]. Further, the call in test [1], in test [2], in [3], in test [5], in [6] and in test [8] was inactive.

On to `c1ccc2c(c1)Cc1ccccc1-2`, for which the molecule was classed as inactive in test [1], in test [2], in test [3], in [4], in test [5] and in test [6]. Further, the result in [7], in test [8], in test [9] and in [10] was inactive.

For the molecule `CCCCC(CC)COC(=O)CCCCC(=O)OCC(CC)CCCC` (stereo not drawn), the outcome in test [1], in test [2], in test [3], in [4], in [5] and in test [6] was inactive. For the same molecule, the call in test [7], in test [8], in test [9] and in [10] was inactive.

`CC[C@H](c1ccc(O)cc1)[C@@H](CC)c1ccc(O)cc1`: the result in [1], in [2], in [3], in [4], in [5] and in test [6] was inactive. Further, the molecule was called inactive in test [8], in test [9] and in test [10]. The AC50 in test [2] is 11.1 µM (active); in [4], 11.1 µM (active) and 17.2 µM (active); in test [10], 11.1 µM (active).

In the case of `CC(=O)CC(C)(C)O`, the molecule was classed as inactive in test [1], in test [2], in test [3], in test [4], in test [5] and in test [6]. The result in test [7], in test [8], in test [9] and in test [10] was inactive.
